A selection: hits, their analogues and other compounds. The true share with any hit is near 17%.
TDP1 cell noCPT: qHTS for Inhibitors of human tyrosyl-DNA phosphodiesterase 1 (TDP1): qHTS in cells in absence of CPT. 420,000 tested, 15% active. Potency, µM (doses to about 46.2 µM), for the others: at the highest dose activity change, negative = growth inhibition, most hits filed as inhibitors. DT40 Tdp1-/- hTDP1 cells, no CPT, ATP luminescence, 48 h; note: % is set by controls: 0 for no effect and ±100 for the full control effect; nearly all actives have a fitted effect of over 55% in size
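Chicken DT40 Tdp1-/- cells complemented with human TDP1, screened without camptothecin (DMSO vehicle only), 400 cells/well. Compounds pin-transferred, cells incubated at 37 °C for at least 48 hr. Growth read as ATP-dependent luminescence (CellTiter-Glo, 30 min at RT).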
TGFb inhibitor: blocks TGF-b signaling | HepG2 CAGA-GFP TGF-b/SMAD3 reporter, GFP fluorescence, 18 h; TGF-beta stimulated, 500 pg/mL final | Potency, µM (titrated, usually from 46.1 µM), for the others: at the highest dose activity, negative = inhibition, actives largely listed as inhibitors | 410,000 tested, 1.2% active | AID 588855; note: % is set by controls: 0 for no effect and ±100 for the full control effect; nearly all actives have a fitted effect of over 65% in size
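HEPG2 CAGA-GFP, 1000 cells/well; 2 h settle, 37 C; cpd via pin tool; TGF-b 500 pg/mL final; 18 h, 37 C; GFP imaging ex488/em500-530; %Activity normalised to -TGF-b and +DMSO controls; CRC fit, curve class.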
HepG2 viability: HepG2 cytotoxicity, counter-screen for TGF-b inhibitors | HepG2 CAGA-GFP viability, ATP luminescence, 18 h | Potency, µM (series often up to 46.1 µM), inactives show at the highest dose activity change, negative = cytotoxicity, hits mostly cytotoxic | 410,000 tested, 0.76% active | AID 588856
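HepG2 CAGA-GFP cells (1000/well, DMEM with 1% FBS) received compound, then TGF-beta at 500 pg/mL final, and were incubated 18 hours at 37 degrees C. Viability was read by CellTiter-Glo luminescence. Media-only wells were set as complete cell-killing and DMSO as no toxicity.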
TDP1 cell CPT: DT40-hTDP1 cell growth loss with CPT. chicken DT40 Tdp1-/-;hTDP1 cells + 20 nM CPT, ATP luminescence, 48 h. Potency, µM (top dose mostly 46.2 µM), for the others: top-dose activity change, negative = growth inhibition, actives largely listed as inhibitors. 420,000 tested, 12% active; note: % is set by controls: 0 for no effect and ±100 for the full control effect; nearly all actives have a fitted effect of over 55% in size
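Chicken DT40 Tdp1-/- cells complemented with human TDP1, 400 cells/well, exposed to compounds plus 20 nM camptothecin for at least 48 h at 37 C; viability read as ATP content by CellTiter-Glo luminescence.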
HT1080-NT tox: kills 2HG-producing HT-1080-NT fibrosarcoma cells. 360,000 tested, 1.6% active. AID 686970. Potency, µM (doses to about 46.1 µM), for the others: at the top dose activity, negative = less viability, most hits filed as cytotoxic. HT-1080-NT fibrosarcoma viability, CellTiter-Glo ATP luminescence, 48 h;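 note: NT is the 2HG producing partner of a matched IDH1 knockdown line; 0% = DMSO-treated cells and -100% = media-only wells without cells; nearly all actives have a fitted effect of over 55% in size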
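HT-1080-NT fibrosarcoma cells (2HG-overproducing), 750 cells/well in RPMI with 5% FBS, dosed after 2 h and incubated 48 h at 37C. CellTiter-Glo luminescence normalized to DMSO and no-cell wells; concentration-response curves fitted and classed.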
HT1080 IDH1KD tx: HT-1080 IDH1 knockdown cell toxicity (counter line); HT-1080 IDH1 knockdown viability, ATP luminescence, 48 h; Potency, µM (top dose mostly 46.1 µM), for the others: at the highest dose activity, negative = toxicity, actives largely listed as cytotoxic; 360,000 tested, 2% active; AID 686971;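 note: 0% = DMSO wells and -100% = cell-free medium wells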
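Cytotoxicity counter-line: IDH1KD HT-1080, 48 h, CellTiter-Glo. Curves classed by r2, magnitude and activity.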
* = called active by the depositor; ? = inconclusive; nt = no result shown. Calls come from the whole dose curve; as a rule, active = well fitted curve in the direction sought with a large enough effect; inconclusive = small, poorly fitted or top-dose-only effect, or another doubt; inactive = no such curve, though single readings can be large; an effect the other way counts as inactive or inconclusive. Potency is the fitted concentration of half-maximal effect.

SMILES	TDP1 cell noCPT	TGFb inhibitor	HepG2 viability	TDP1 cell CPT	HT1080-NT tox	HT1080 IDH1KD tx
CCC[C@H]1CN(c2ccc(Br)cc2)C(=O)[C@@H]1CC(=O)Nc1ccc(OC)cc1	16µM*	3%	-26%	?	0%	-2%
CCOC(=O)c1cccc(NC(=O)c2cc3c(=O)n(C)c4ccccc4c3n2C)c1	21µM*	3%	2%	?	nt	nt
CC(C)NC(=O)C1(C)CSCC(=O)N1Cc1ccco1 (centres undefined)	11%	nt	nt	26%	5%	-11%
O=C(O)CSc1nc(-c2cccs2)cc(C(F)(F)F)n1	-19%	11%	6%	0%	0%	7%
CCN(CC)C(=O)Cn1c(=O)n(CCCCCC(=O)NCc2ccccc2Cl)c(=O)c2sccc21	-10%	-7%	-11%	-19%	nt	nt
Cc1cccc(CNC(=O)c2cc(S(=O)(=O)N3CCOCC3)cn2C)c1	30%	8%	11%	-1%	12%	0%
Fc1cccc(F)c1/C=C/c1ccc2ccccc2n1	?	?	-36%	?	-23%	-22%
Brc1ccc(-n2cc(-c3ccccc3)c3c(NN4CCOCC4)ncnc32)cc1	?	-6%	-4%	18µM*	2%	-5%
CC1=NN(C(=O)c2ccccc2)C(O)(c2ccc(Br)cc2)C1 (centres undefined)	?	?	-21%	5.8µM*	-23%	?
COc1cccc(OC)c1C(=O)Nc1cccc(-c2nc3ccccc3[nH]2)c1	18µM*	-15%	-35%	?	-5%	-9%
Cc1cccc(NC2=CC(c3cccc(Br)c3)N(c3cccc(C)c3)C2=O)c1 (centres undefined)	8.2µM*	-3%	-8%	?	nt	nt
CC(C)(C)C(=O)Cn1ncc(N2CCOCC2)c(Cl)c1=O	-9%	8%	1%	-18%	-3%	0%
Cc1ccc(NC(=O)CSCC(=O)N2CCN(c3cccc(C(F)(F)F)c3)CC2)cc1	15µM*	?	-27%	?	4%	-2%
O=C(/C=C/c1ccccc1)N(c1ccccn1)C1CCCCC1	?	-1%	-9%	?	9%	2%
Clc1ccccc1/C=N/NC1=Nc2cccc3cccc1c23	?	26%	-51%	?	?	?
Cc1cc(N2CCCCCC2)nc(-c2ccccc2O)n1	?	-6%	3%	?	-5%	-11%
CC(C)Cc1nc2oc3c(Cl)ncnc3c2c2c1CCC2	18µM*	-30%	-6%	13µM*	2%	?
CCC(CC)C(=O)N(C)c1c(C)nc2c(OCc3ccc(C#N)cc3)cccn12	18µM*	-7%	1%	?	9%	0%
CCOC(=O)c1[nH]c(C)c(CCC(=O)Nc2ccc(Br)c(C)c2)c1C	?	-6%	-3%	?	nt	nt
Cn1c(NC(=O)C[n+]2cc(-c3ccc(Cl)c(Cl)c3)n3c2CCC3)cc(=O)n(C)c1=O	?	-1%	0%	-17%	13%	10%
Cc1nnc(NC(=O)C2CCN(S(=O)(=O)c3ccc(F)c(Cl)c3)CC2)o1	7%	-10%	-22%	-2%	-3%	-12%
FC(F)C(F)(F)Oc1cccc(Nc2nccn3c(-c4cccc5ccccc45)cnc23)c1	?	-22%	-2%	16µM*	?	?
COCOCCn1cc(CN2CCS(=O)(=O)N(Cc3ccc(-c4ccncc4)cc3)C(C(C)C)C2=O)nn1 (centres undefined)	-98%	15%	-17%	-99%	4%	1%
C[C@H](CO)N1C[C@H](C)[C@@H](CN(C)C(=O)CC2CC2)Oc2cc(Br)ccc2S1(=O)=O	21µM*	-5%	-8%	?	1%	10%
CCOc1ncccc1C(=O)N1CCN(C(c2ccccc2)c2ccccc2)CC1	13µM*	-4%	-25%	13µM*	-27%	-28%
SMILES	TDP1 cell noCPT	TGFb inhibitor	HepG2 viability	TDP1 cell CPT	HT1080-NT tox	HT1080 IDH1KD tx
Cc1cccc(Oc2ccc(S(=O)(=O)N3CCCCC3)cc2N)c1	?	?	-28%	?	-14%	?
CCC(=O)N1CCc2cc(S(=O)(=O)CCC(=O)N3CCN(c4ccc(C(C)=O)cc4)CC3)ccc21	7.3µM*	?	-2%	18µM*	16%	13%
CC(C)(C)CC(=O)NC1CC(=O)N(c2ccc3c(c2)OCCO3)C1 (centres undefined)	-7%	10%	3%	7%	nt	nt
O=[N+]([O-])c1ccc(C[n+]2cccc3ccc4cccnc4c32)cc1	1.6µM*	?	-32%	1.8µM*	?	?
CCOc1ccc(C(=O)NCc2ccc3c(c2)CCN3C(=O)c2ccc(C)cc2)cc1OCC	13µM*	15%	-15%	12µM*	nt	nt
O=c1[nH]c(/C=C\c2ccccc2F)nc(O)c1[N+](=O)[O-]	6%	6%	0%	-2%	8%	4%
CC(C)(C)N(CC#CCC(O)(c1ccccc1)c1ccccc1)CCO	?	-23%	-11%	-30%	-5%	7%
O=C(NNc1c(Cl)cccc1Cl)c1ccno1	-4%	-12%	-7%	7%	-13%	1%
COc1ccc(CCN2C(=O)CS/C2=N\NC(=O)c2ccc(C(C)(C)C)cc2)cc1OC	15µM*	-19%	-8%	?	0%	-4%
Cc1ccsc1/C=N/NC(=O)c1c[nH]c2ccccc12	?	-2%	-8%	?	-5%	0%
CCOC(=O)c1c(C)oc2nc(C)nc(NC(C)c3ccccc3)c12 (centres undefined)	16µM*	-3%	-26%	21µM*	nt	nt
O=C(COc1ccc(Cl)cc1)NCCNc1ccc([N+](=O)[O-])cc1	-15%	1%	-31%	-9%	-7%	-5%
CCCCC(=O)OC1=C(C(=O)c2ccccc2)N(C)S(=O)(=O)c2ccccc21	23µM*	18µM*	-31%	?	nt	nt
COc1nc(=O)n(C2C=CC(=O)O2)cc1F (centres undefined)	2.3µM*	?	-50%	2.3µM*	?	?
NC(=NCCc1c[nH]c2ccccc12)NS(=O)(=O)c1ccc2ccccc2c1	5.2µM*	?	-28%	4.6µM*	-26%	-28%
COc1cccc(OC)c1NC(=O)C1CCCN1C(=O)Nc1ccccc1F (centres undefined)	13%	25%	-9%	10%	14%	7%
CCC(C(=O)NCCCN(CC)Cc1ccccc1)n1nc(C)c2sc3ccccc3c2c1=O (centres undefined)	?	?	2%	?	2%	?
